Most compounds without a hit are left out; they make up all but 2.8% or so of the library.
CF NFkB block: inhibitors of cystic fibrosis induced NF-kB; KKLEB NF-kB-GFP reporter, PAF-induced, GFP fluorescence overnight; inhibition, % at 5 µM; hit rate 0.86% among 360,000;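 active = at least 50% inhibition at 5 µM, scaled per plate between neutral and stimulator controls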;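 also: PAF is a Pseudomonas aeruginosa culture filtrate used as stimulus; plate controls were PAF-stimulated DMSO wells for no effect and unstimulated DMSO wells for full effect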
TRPM1 prom inh: reduces MITF-dependent TRPM1 promoter luciferase signal | SK-MEL-5 TRPM1 promoter luciferase, 24 h | inhibition, % at 12.5 µM | hit rate 0.83% among 330,000;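 active = mean inhibition across replicates of 60% or more, whatever share of single replicates reaches that level; inconclusive = some that reach 60%, reason not given; inactive = mean inhibition across replicates below 60%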
Shn3 3UTR inh: Schnurri-3 reporter inhibition in Clone20 osteoblasts; Clone20 osteoblast Shn3 3'UTR firefly luciferase, 24 h; inhibition, % at 12.5 µM; hit rate 0.52% among 360,000; AID 588674;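 active = mean inhibition of at least 75% with every replicate also reaching 75%; inconclusive = mean inhibition at least 75% but some replicate below; inactive = mean inhibition below 75%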;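 also: 0% = median of neutral control wells and 100% = pilot-screen positive control compound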
KKLEB cytotox: counter-screen for CF NF-kB inhibitors: cytotoxicity | KKLEB CF airway cells viability, ATPlite luminescence, overnight; active compounds read low; cells stimulated with P. aeruginosa culture filtrate | hit rate 0.36% among 360,000 | activity change (cytotoxicity), % at 5 µM;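 active = corrected activity change at or below -50% at 5 µM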
Peg3 promoter: reduces Peg3 promoter-driven luciferase expression in HeLa; HeLa PEG-Prom luciferase reporter, luminescence, overnight; inhibition, % at 20 µM; hit rate 1.7% among 360,000; AID 588405;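 active = inhibition of at least 50% at 20 µM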
HIF-2a block: inhibitors of HIF-2a; 786-0 RCC cells HIF-2a reporter, luciferase luminescence, overnight; inhibition, % at 18.8 µM; hit rate 0.72% among 360,000; AID 624352;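 active = inhibition of the luminescence signal of 40% or more relative to plate controls, in a single-dose primary screen at 18.75 µM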
Mdm2-MdmX confirm: confirmation of inhibitors of human Mdm2/MdmX interaction, set 2 | shares compounds with HIF-2a block | SaOS-2 split-luciferase Mdm2/MdmX complementation, luminescence | inhibition, % at 8 µM | hit rate 99% among 740;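 active = mean inhibition of the luminescence signal across two replicates at or above 26 percent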
Target sequence (O15151 whole entry, looked up): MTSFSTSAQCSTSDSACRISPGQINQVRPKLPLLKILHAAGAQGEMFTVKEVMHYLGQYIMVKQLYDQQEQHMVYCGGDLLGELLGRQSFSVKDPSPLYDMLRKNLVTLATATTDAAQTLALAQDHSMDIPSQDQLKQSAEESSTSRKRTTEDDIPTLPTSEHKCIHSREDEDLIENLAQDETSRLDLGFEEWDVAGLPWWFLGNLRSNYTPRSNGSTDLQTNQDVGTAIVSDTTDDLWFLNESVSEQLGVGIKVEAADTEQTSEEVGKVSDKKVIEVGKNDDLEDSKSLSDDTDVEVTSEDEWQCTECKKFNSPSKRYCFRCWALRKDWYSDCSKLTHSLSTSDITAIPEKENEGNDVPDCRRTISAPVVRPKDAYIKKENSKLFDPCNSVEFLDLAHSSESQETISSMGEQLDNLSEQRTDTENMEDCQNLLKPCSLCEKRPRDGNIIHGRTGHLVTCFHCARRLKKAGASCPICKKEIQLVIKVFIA
Target sequence (Q00987 whole entry, looked up): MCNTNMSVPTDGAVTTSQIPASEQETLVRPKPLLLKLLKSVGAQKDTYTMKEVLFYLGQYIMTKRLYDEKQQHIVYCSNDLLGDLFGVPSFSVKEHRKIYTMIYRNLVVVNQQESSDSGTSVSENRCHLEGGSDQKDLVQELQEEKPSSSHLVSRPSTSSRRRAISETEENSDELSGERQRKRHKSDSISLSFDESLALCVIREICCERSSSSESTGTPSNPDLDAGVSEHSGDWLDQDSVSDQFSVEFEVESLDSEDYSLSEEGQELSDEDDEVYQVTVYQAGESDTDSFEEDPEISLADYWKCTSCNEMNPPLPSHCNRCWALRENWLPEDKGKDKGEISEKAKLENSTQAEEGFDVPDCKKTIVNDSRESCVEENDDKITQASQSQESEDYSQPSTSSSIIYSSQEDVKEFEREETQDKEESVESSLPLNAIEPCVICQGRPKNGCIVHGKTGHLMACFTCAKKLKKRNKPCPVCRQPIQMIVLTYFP
HIF-2a inh conf: HIF-2a inhibition, single concentration confirmation; shares compounds with HIF-2a block; 786-0 RCC cells, HIF-2a luciferase reporter luminescence, overnight; inhibition, % at 18.8 µM; hit rate 56% among 1,800; AID 651580;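 active = mean inhibition across four replicates of at least 40 percent at the single tested concentration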
HIF-1a counter: HIF-1a inhibition counter-screen for HIF-2a hits; shares compounds with HIF-2a block; MiaPaCa-2 HIF-1a luciferase reporter, desferoxamine, overnight; inhibition, % at 18.8 µM; hit rate 72% among 1,800;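 active = mean inhibition of the reporter signal across four replicates at the single tested dose of 50% or more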
An asterisk follows results filed as active; ? = inconclusive; . = no result shown.

SMILES	CF NFkB block	TRPM1 prom inh	Shn3 3UTR inh	KKLEB cytotox	Peg3 promoter	HIF-2a block	HIF-2a inh conf	HIF-1a counter	others
CC(=O)Nc1cccc(NC(=O)CSc2ncc(C(=O)Nc3ccc(F)cc3)c(=O)n2C)c1	8	47	19	-6	-19	-14	.	.
O=C(Nc1ccncc1)Nc1cccc(Cl)c1	9	-19	19	-5	-93	-83	.	.
N#Cc1ccc(/C=C/C(=O)c2ccccc2)cc1	17	6	31	1	98*	87*	-63	65*
COC(=O)c1c(N)sc(C(=O)N2CCOCC2)c1C	10	6	3	-2	-3	13	.	.
Cc1cc(NC(=S)N(CCN2CCCCC2)Cc2ccco2)ccc1Cl	8	-4	17	-6	7	4	.	.
O=C(c1ccco1)N1CCC(c2nc3ccccc3[nH]2)CC1	10	0	51	11	18	5	.	.
COC(=O)COc1ccc(S(=O)(=O)N2CCN(c3ccccc3F)CC2)cc1C	2	3	-57	-9	7	53*	5	-7
CCN1CCN(C(=S)c2ccc(-c3ccccc3)cc2)CC1	-10	5	37	6	22	80*	95*	78*
CC(C)[C@H](N)C(=O)N[C@H]1CCC2C3CC=C4C[C@@H](O)CC[C@]4(C)C3CC[C@@]21C (stereo not given in full)	8	.	20	-72*	92*	55*	2	90*
CN(C)CC(C(=O)c1ccccc1)c1ccccc1 (stereo not given)	63*	91*	95*	-51*	114*	86*	25	96*	Mdm2-MdmX confirm=103*
O=c1[nH]c2ccccc2nc1Cc1ccc([N+](=O)[O-])cc1	-30	3	78	4	9	1	.	.
CCCCS(=O)(=O)/C=C\C=C/S(=O)(=O)CCCC	84*	104*	96*	-71*	102*	93*	.	.	Mdm2-MdmX confirm=102*
COc1cccc(F)c1C(C[N+](=O)[O-])c1c(N)n(C)c(=O)n(C)c1=O (stereo not given)	33	67*	-110	-14	104*	88*	79*	106*
CN(C)CCCN(C(=O)c1sc2ccccc2c1Cl)c1nc2c(F)cccc2s1	6	-2	-13	-7	-8	-8	.	.
Cn1ncc2c(O/N=C(\N)c3ccc(C(F)(F)F)cc3)ncnc21	7	9	27	-2	107*	94*	-13	-51
O=[N+]([O-])c1ccc(Sc2cccc3cccnc23)c([N+](=O)[O-])c1	-22	76*	93*	-6	97*	17	.	.	Mdm2-MdmX confirm=83*
Cc1ccccc1-c1nc2cc(NC(=O)C3CC3)ccc2o1	-25	-58	-63	10	-339	-296	.	.
COC(=O)c1[nH]c2ccccc2c1NC(=O)CN1CCN(C/C=C/c2ccccc2)CC1	3	21	26	-18	19	0	.	.
COc1ccc([C@H]2C[C@H](n3cc(-c4ccc(F)cc4)nn3)[C@@H](O)CN2Cc2cccs2)cc1	-3	.	-20	-3	10	8	.	.
Cc1cc(Br)cn2c(Cc3ccccc3)c(-c3ccco3)nc12	35	.	-21	-22	-63	-130	.	.
COc1ccc(OC)c(S(=O)(=O)ON2C(=O)c3ccccc3C2=O)c1	-10	31	56	0	54*	57*	60*	23
Cc1ccc(Cn2ccsc2=NC(=O)COC(=O)c2ccc(NC(=O)CC#N)cc2)cc1	29	11	44	-12	17	1	.	.
N#Cc1ccccc1Cn1cc(/C=C/[N+](=O)[O-])c2ccccc21	40	91*	96*	-20	106*	96*	97*	105*
CCOc1cc(/C=C\[N+](=O)[O-])ccc1OCC(=O)N1CCOCC1	-24	94*	-5	10	78*	83*	88*	85*
Cc1c(C#N)c(O)n(C)c(=O)c1N=Nc1ccc(S(N)(=O)=O)cc1	-65	23	-23	1	-73	-76	.	.
SMILES	CF NFkB block	TRPM1 prom inh	Shn3 3UTR inh	KKLEB cytotox	Peg3 promoter	HIF-2a block	HIF-2a inh conf	HIF-1a counter	others
COc1ccc(/C=C/c2cccc[n+]2C)c(O)c1	2	0	-5	3	-4	-3	.	.
CCN(C[C@H]1N[C@@](CC)(C(=O)OC)[C@H]2C(=O)N(C)C(=O)[C@@H]12)S(=O)(=O)c1ccc(OC)cc1	10	-1	-1	-7	-1	11	.	.
COc1ccc(-c2oc3ncnc(NCCN4CCOCC4)c3c2-c2ccc(OC)cc2)cc1	36	1	66	-31	51*	47*	30	90*
CCOC(=O)c1sc(NC(=O)c2cccs2)cc1C	-11	-48	-70	-5	-402	-341	.	.
CN(C(=O)/C=C/c1ccc([N+](=O)[O-])s1)c1ccccc1	14	69*	5	16	6	62*	61*	90*
CC(C)NC(=O)C1(C)CCN1C(=O)c1ccc2c(c1)OCO2 (stereo not given)	14	.	-23	1	-13	10	.	.
CCOC(=O)C1=CC[C@H]2c3c(c4ccccc4n3C)C[C@H]1N2C	4	-3	-3	-9	2	12	.	.
Cc1nc(NC(=O)c2ccc3c(c2)OCO3)ccc1Br	-11	-130	-128	8	-281	-350	.	.
COC(=O)c1ccc2nc(Nc3nc4c(F)cc(F)cc4s3)sc2c1	38	95*	55	-20	75*	90*	94*	90*
O=C(Cn1ncc2c([nH]c3ccccc32)c1=O)NCCc1ccc(Cl)cc1	1	7	-9	-6	4	14	.	.
C=CCOC(=O)Nc1nc(CCNC(=O)OCc2ccccc2)c(C(=O)OC)s1	.	.	.	.	.	3	.	.
CCOC(=O)c1cccc(NC(=O)/C=C/c2ccc3c(c2)OCO3)c1	-11	6	-28	-2	-98	47*	69*	38
Cn1cnc([N+](=O)[O-])c1S(=O)(=O)Oc1ccc(Cl)cc1	94*	68*	93*	-98*	103*	81*	30	26

Compound activity as filed in PubChem.
